Assay results as given in paper PMC4336329 (PLoS ONE, 2015).
Among all 310,000 compounds or so, about 14,000 (4.5%) showed an effect of 50% or more. Effects have a minus sign here. The list comes from a sample in which strong results are over-represented; it also holds similar structures and randomly drawn compounds.

target: human ether-à-go-go-related gene (hERG) potassium channel (human, UniProt Q12809); assay: primary screen, population patch clamp on CHO cells stably expressing hERG; higher = less effect of the substance
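Note: peak tail current of the secondary pulse compared with the same well before compound.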

Sequence of human ether-à-go-go-related gene (hERG) potassium channel (Q12809 whole entry, looked up): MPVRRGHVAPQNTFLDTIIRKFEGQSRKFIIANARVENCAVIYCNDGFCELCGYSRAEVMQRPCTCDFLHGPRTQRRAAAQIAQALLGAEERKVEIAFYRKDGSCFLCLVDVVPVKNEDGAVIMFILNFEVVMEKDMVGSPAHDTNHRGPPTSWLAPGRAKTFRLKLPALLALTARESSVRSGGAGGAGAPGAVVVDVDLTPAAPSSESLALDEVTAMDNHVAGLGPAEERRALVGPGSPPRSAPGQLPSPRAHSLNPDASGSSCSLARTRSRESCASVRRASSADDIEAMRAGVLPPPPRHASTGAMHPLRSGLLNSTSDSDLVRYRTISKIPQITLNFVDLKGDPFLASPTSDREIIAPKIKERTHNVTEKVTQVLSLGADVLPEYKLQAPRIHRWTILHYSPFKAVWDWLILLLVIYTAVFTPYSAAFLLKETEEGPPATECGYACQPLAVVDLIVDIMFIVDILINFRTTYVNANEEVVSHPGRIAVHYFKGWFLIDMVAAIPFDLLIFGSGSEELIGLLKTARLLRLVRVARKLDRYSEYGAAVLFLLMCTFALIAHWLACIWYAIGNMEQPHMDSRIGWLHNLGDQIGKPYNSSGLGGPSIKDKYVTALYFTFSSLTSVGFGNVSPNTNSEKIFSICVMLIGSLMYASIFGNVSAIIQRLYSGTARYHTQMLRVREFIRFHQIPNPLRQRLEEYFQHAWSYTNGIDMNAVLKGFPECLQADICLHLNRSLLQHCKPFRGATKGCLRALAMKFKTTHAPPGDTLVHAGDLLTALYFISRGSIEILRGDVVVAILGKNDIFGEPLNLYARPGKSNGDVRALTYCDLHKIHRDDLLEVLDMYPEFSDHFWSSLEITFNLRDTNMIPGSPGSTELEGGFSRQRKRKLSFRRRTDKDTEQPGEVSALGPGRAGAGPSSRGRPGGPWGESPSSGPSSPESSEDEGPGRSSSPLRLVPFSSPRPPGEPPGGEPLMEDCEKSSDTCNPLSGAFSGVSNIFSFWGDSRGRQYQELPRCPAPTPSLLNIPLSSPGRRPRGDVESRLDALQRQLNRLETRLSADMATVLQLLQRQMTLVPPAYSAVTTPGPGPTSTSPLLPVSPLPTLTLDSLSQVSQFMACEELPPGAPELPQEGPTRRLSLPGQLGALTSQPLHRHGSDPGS

In order of falling “hERG current change (%, negative = inhibition) at 10uM” value:
1. O=[N+]([O-])c1ccccc1N/N=C1\CC2CC=CC12 (stereo not drawn)  46.5%
2. CC(=O)Nc1ccc(C2C(=O)c3ccccc3C2=O)cc1  21.4%
3. O=c1[nH]c2ccccc2c2nc(-c3cccc(S(=O)(=O)N4CCCC4)c3)nn12  21.2%
4. Cc1cccc(N2CCN(C(C)C(=O)N3CCc4ccccc43)CC2)c1C (stereo not drawn)  17%
5. O=C(CCn1c(=O)[nH]c2ccccc2c1=O)Nc1ccccc1  16.4%
6. Cc1ccc(S(=O)(=O)N(C)c2ccc(OCC(=O)Nc3nc(-c4ccccc4)cs3)cc2)cc1  14.3%
7. Cc1ccc(-c2c[n+](CC(=O)Nc3c(C)cccc3C)c3n2CCC3)cc1.[Cl-]  14.1%
8. CN(CC(=O)Nc1cccc(F)c1)C(=O)/C=C/c1ccc(Br)s1  13.2%
9. O=C(c1cc2c(s1)CCC2)N1C(=O)c2ccccc2S1(=O)=O  12.9%
10. Cc1ccccc1-n1c(SCC(=O)N(C)C2CCS(=O)(=O)C2)nc2ccccc2c1=O (stereo not drawn)  11.6%
11. Cc1ccc(-n2c(SCC(=O)N(C)C3CCS(=O)(=O)C3)nc3ccccc3c2=O)cc1 (stereo not drawn)  11%
12. Cc1ccc(/C=N/n2c(C)nc3ccccc3c2=O)o1  10.9%
13. CC(=O)c1cccc(NC(=O)C(NC(C)C)c2ccccc2)c1 (stereo not drawn)  10.5%
14. CCN(C(=O)COC(=O)c1cc(S(=O)(=O)N2CCOCC2)c(Cl)cc1Cl)C1CCS(=O)(=O)C1 (stereo not drawn)  9.86%
15. COc1ccc(C(C)=O)cc1CSc1nc2cc(Cl)ccc2o1  9.66%
16. O=c1oc2cccnc2n1CCS(=O)(=O)c1ccc(F)cc1  9.29%
17. O=C(O)c1cc2n(n1)CCN(Cc1ccccc1Cl)C2=O  8.71%
18. CN(CC(=O)Nc1cccc(F)c1)C(=O)/C=C/c1ccc2ccccc2n1  7.19%
19. Cc1ccc(S(=O)(=O)NCC(=O)N(CC(=O)NCc2ccco2)Cc2ccc(F)cc2)cc1  5.19%
20. O=S(=O)(c1ccc2c(c1)OCCO2)N1CCN(Cc2ccc3c(c2)OCO3)CC1  3.98%
21. CCC(C(=O)Nc1cccc(C(F)(F)F)c1)c1ccccc1 (stereo not drawn)  3.89%
22. CCCNC(=O)CS(=O)(=O)Cc1nc(-c2ccccc2C)oc1C  3.88%
23. CCC1(C)Cc2ccccc2-c2c1c(=O)n(-c1ccc(C)cc1)c1nnnn21 (stereo not drawn)  2.8%
24. CCCN(C(=O)CSc1nc2ccccc2n1CC)C1CCS(=O)(=O)C1 (stereo not drawn)  2.29%
25. O=C(Nc1cc(C(F)(F)F)ccc1Cl)C(NCc1ccccc1)c1ccccc1 (stereo not drawn)  2.13%
26. COc1ccccc1C(=O)NC(=O)COC(=O)c1oc2ccccc2c1C  1.8%
27. CCCC(C)NC(=O)CN1C(=O)c2cccc3cccc1c23 (stereo not drawn)  1.42%
28. O=C(Cc1c[nH]c2ccccc12)Nc1nccs1  0.956%
29. O=[N+]([O-])c1cc(Br)c(O)c(/C=N/Nc2nnnn2-c2cccc3ccccc23)c1  0.778%
30. CCN(C(=O)CSc1nc2ccccc2n1CC)C1CCS(=O)(=O)C1 (stereo not drawn)  0.264%
31. O=C1CCc2cc(S(=O)(=O)NCCCC(=O)N3CCN(Cc4ccc5c(c4)OCO5)CC3)ccc2N1  -0.149%
32. Cc1nc2ccccc2c(=O)n1/N=C/c1ccccc1  -0.523%
33. OCC[C@H]1C[C@@H](O)[C@H](O)[C@]2(Cc3ccccc3CCO2)O1  -0.537%
34. Cc1cc2ncn(/N=C/c3ccc([N+](=O)[O-])o3)c2cc1C  -0.858%
35. Cc1ccccc1NC(=S)/C(=C(\[O-])c1ccc(C)c([N+](=O)[O-])c1)[n+]1ccccc1  -1.7%
36. CCOc1ccccc1NC(=O)Cn1c(-c2ccc(Cl)cc2)noc1=O  -2.01%
37. CCCc1nc(SCC(=O)NNC(=O)C2CCCCC2)c2ccccc2n1  -2.77%
38. CCOc1ccccc1C(=O)N(CN1CCCC1=O)c1cccc(Cl)c1  -3.65%
39. Cc1ccc(-c2c[n+](CC(=O)Nc3ccccc3C)c3n2CCC3)cc1.[Cl-]  -5.42%
40. Cc1cc2cc(CN(Cc3ccco3)C(=O)NCc3ccccc3)c(=O)[nH]c2cc1C  -6.54%
41. Cc1cc(Nc2ccccc2)c2c([N+](=O)[O-])cc(C)c(C)c2n1  -9.29%
42. CCCC(=O)OC(C(=O)Nc1cc(C(F)(F)F)ccc1Cl)c1ccccc1 (stereo not drawn)  -9.58%
43. CC(C)C(OC(=O)CN1C(=O)COc2ccccc21)C(=O)NC1CCCCC1 (stereo not drawn)  -9.89%
44. CCN(C(=O)CSc1nc2ccccc2c(=O)n1-c1ccc(C)cc1)C1CCS(=O)(=O)C1 (stereo not drawn)  -11.6%
45. Cc1nc2ccccc2n1/N=C/c1ccc([N+](=O)[O-])s1  -12.3%
46. Cc1ccc2c(Cl)c(C(=O)NCC3CCCO3)sc2c1 (stereo not drawn)  -12.8%
47. CCN(C(=O)CSc1nc2ccccc2c(=O)n1-c1cccc(C)c1)C1CCS(=O)(=O)C1 (stereo not drawn)  -14.9%
48. COc1ccc(OC)c(/C=C/C(=O)N(C)CC(=O)Nc2cc(C)ccc2C)c1  -15.1%
49. Cc1ccc(NC(=O)C[n+]2cc(-c3ccccc3)n3c2CCC3)cc1.[Cl-]  -15.2%
50. O=C(c1cc(F)cc2c1OCOC2)N1CCN(c2ccc(F)cc2)CC1  -16%
51. COc1ccc(OC)c(/C=C/C(=O)N(C)CC(=O)Nc2ccc(C)cc2)c1  -18.3%
52. O=C(COC(=O)CC1Sc2ccccc2NC1=O)NCc1ccccc1 (stereo not drawn)  -21.4%
53. O=C(CN1C(=O)C2CC=CCC2C1=O)Nc1cc(C(F)(F)F)ccc1N1CCCC1 (stereo not drawn)  -24.6%
54. COc1ccc(NC(=O)CN(C)C(=O)/C=C/c2cn(Cc3ccccc3)nc2-c2cccnc2)cc1  -25.9%
55. Cc1ccc(-c2c[n+](CC(=O)Nc3ccccc3)c3n2CCC3)cc1.[Cl-]  -27.8%
56. COc1ccc(S(=O)(=O)N2CCN(Cc3ccc4c(c3)OCO4)CC2)cc1F  -30.5%
57. Clc1ccc(C[n+]2cc(-c3ccccc3)n3c2CCC3)cc1.[Cl-]  -33.5%
58. O=[N+]([O-])c1ccc(C[n+]2cc(-c3ccccc3)n3c2CCCCC3)cc1.[Br-]  -35.3%
59. O=S(=O)(c1cccc(F)c1)N1CCN(Cc2ccc3c(c2)OCO3)CC1  -35.8%
60. COC(=O)c1cn(CC(=O)N2CCCCCC2)c2ccccc12  -40.1%
61. CCN(CC(=O)NCc1cccs1)C(=O)c1cc(S(=O)(=O)N2CCCCC2)ccc1Cl  -40.2%
62. CN(C)CCNC(C(=O)Nc1cc(Cl)cc(Cl)c1)c1ccccc1 (stereo not drawn)  -45.6%
63. CN(CC(=O)Nc1cccc(F)c1)C(=O)/C=C/c1cn(Cc2ccccc2)nc1-c1cccnc1  -48.8%
64. CCOc1ccc(NC(C(=O)Nc2cccc(C(C)=O)c2)c2ccccc2)cc1 (stereo not drawn)  -49.7%
65. O=S(=O)(c1ccc(F)c(F)c1)N1CCN(Cc2ccc3c(c2)OCO3)CC1  -51.4%
66. Cc1nc2ccccc2c(=O)n1/N=C/c1ccc([N+](=O)[O-])o1  -53.3%
67. CN(CC(=O)Nc1cccc(F)c1)C(=O)/C=C/c1cc(Br)ccc1OC(F)F  -54.8%
68. CN(C)CCNC(C(=O)Nc1cccc(C(F)(F)F)c1)c1ccccc1.O=C(O)C(=O)O (stereo not drawn)  -56.7%
69. Cc1nc2ccccc2n1/N=C/c1ccc([N+](=O)[O-])o1  -58.9%
70. COc1cccc(NC(=O)CN(C)C(=O)/C=C/c2cn(Cc3ccccc3)nc2-c2cccnc2)c1  -59.4%
71. Cc1ccc(Cn2c(SCC(=O)N(C)C3CCS(=O)(=O)C3)nc3ccccc3c2=O)cc1 (stereo not drawn)  -60.8%
72. CCn1c(SCC(=O)N(Cc2ccccc2)C2CCS(=O)(=O)C2)nc2ccccc2c1=O (stereo not drawn)  -61%
73. CCc1ccc(NC(=O)C[n+]2cc(-c3ccc(C)cc3)n3c2CCC3)cc1.[Cl-]  -63.1%
74. Clc1ccc(-c2c[n+](Cc3ccc(Cl)cc3Cl)c3n2CCCCC3)cc1.[Br-]  -66%
75. COc1cccc(NC(=O)CN(C)C(=O)/C=C/c2cc(OC)ccc2OC)c1  -67.8%
76. Cc1ccc(NC(=O)C[n+]2cc(-c3ccc(C)cc3)n3c2CCC3)cc1.[Cl-]  -70%
77. O=C1CCc2cc(S(=O)(=O)N3CCN(Cc4ccc5c(c4)OCO5)CC3)ccc2N1  -70.1%
78. CCN(C(=O)CSc1nc2ccccc2c(=O)n1Cc1ccc(C)cc1)C1CCS(=O)(=O)C1 (stereo not drawn)  -71%
79. Clc1ccc(C[n+]2cc(-c3ccccc3)n3c2CCCCC3)c(Cl)c1.[Br-]  -74.4%
80. CCN(CC)CCNC(C(=O)Nc1cc(C(F)(F)F)ccc1Cl)c1ccccc1 (stereo not drawn)  -76.4%
81. CCN(CC)CCNC(C(=O)Nc1cccc(C(C)=O)c1)c1ccccc1.O=C(O)C(=O)O (stereo not drawn)  -79.1%
